We go through 43 compounds from the supplement of paper PMC9135407.

The subject of this assay is primary human hepatic stellate cells (donor 1). Kind of assay: scaled lipid accumulation score (0 = DMSO-like, 1 = nortriptyline-like); higher = stronger HSC inactivation (lipid re-accumulation), active = hit call of the paper. The note with it: 48 h. As to the method: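 Primary lipid accumulation screen in primary human hepatic stellate cell myofibroblasts (donor 1, passage 8) in 384-well plates. 100 nL of library compound was pin-transferred into 30 µL medium in duplicate, and cells were treated for 48 h. The 'Scaled' score combines distance from plate baseline, toxicity and reproducibility penalties, and is normalised to nortriptyline (positive) and DMSO (negative) controls on each plate. A hit is defined as scaled >0.85 or among the top 3 wells per plate.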

Where [1] appears, read: library stock concentration: 10 mM.
[2] abbreviates: library stock concentration: 3.33 mM.
Setting [3] is: library stock concentration: 80 uM.
Where [4] appears, read: library stock concentration: 400 uM.
The mark [5] stands for this setting: library stock concentration: 2 mM.
Where [6] appears, read: library stock concentration: 1 mM.

Several values for one entry are separate records, joined by “and”; a condition that tells them apart may be missing. Equal values may be shown once. Where a name gives a salt, the structure may show the parent alone. Screen size: about 5,800 compounds; about 620 (11%) showed activity. Many of the other results were omitted from the sample, so actives are more common in it than they were. Unmarked numbers belong to inactive results.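 How the source made its calls: active = score above a cut-off or among the top three wells of a plate; in these data no inactive exceeds 0.85.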 Bounds are passed on as bounds.

For the compound `CC(NCCC(c1ccccc1)c1ccccc1)c1ccccc1` (stereo not drawn) [Fendiline hydrochloride], the “scaled lipid accumulation score” value is 0.144. Under setting [1], the “scaled lipid accumulation score” value is 0.431.
In the case of `CNCCc1ccccn1` [Betahistine 2HCl], the “scaled lipid accumulation score” value is, setting by setting: under setting [2], not above 0; under setting [1], not above -0.001.
For `CNCCc1ccccn1` [Betahistine mesylate], the “scaled lipid accumulation score” value is 0.122.
In the case of `CNCCc1c[nH]c(CCC(c2ccccc2)c2ccccc2)n1.O=C(O)C(=O)O.O=C(O)C(=O)O` [N-Methylhistaprodifen dioxalate salt], under setting [1], the “scaled lipid accumulation score” value is 1.02 (active).
`CNCCc1ccccn1` [Betahistine hydrochloride]: the “scaled lipid accumulation score” value (library stock concentration: 9.6 mM) is not above 0.
Regarding `CCCc1nc(C)c2c(=O)nc(-c3cc(S(=O)(=O)N4CCN(CC)CC4)ccc3OCC)[nH]n12` [Vardenafil HCl Trihydrate], the “scaled lipid accumulation score” value was not above 0 under setting [2] and 0.473 under setting [1].
Take `CCCc1nc(C)c2c(=O)nc(-c3cc(S(=O)(=O)N4CCN(CC)CC4)ccc3OCC)[nH]n12`: the “scaled lipid accumulation score” value under setting [1] is not above 0.
With `COc1cc2ncnc(-n3nc(-c4ccccn4)nc3N)c2cc1OC`, the “scaled lipid accumulation score” value under setting [3] is not above 0, the “scaled lipid accumulation score” value under setting [4] is 0.052, the “scaled lipid accumulation score” value under setting [5] is 0.101 and the “scaled lipid accumulation score” value under setting [1] was 0.046.
In the case of `N[C@H]1C(O)O[C@H](CO)[C@@H](O)[C@@H]1O` (stereo partly drawn) [Glucosamine hydrochloride], the “scaled lipid accumulation score” value is, setting by setting: (library stock concentration: 9.3 mM) not above -0.001; under setting [1], 0.034.
For the compound `CCCCCC=CCC=CCC=CCC=CCCCCCC(=O)O` [Adrenic acid (22:4, n-6)], under setting [6], the “scaled lipid accumulation score” value is not above -0.01.
For `CCN(CC)CCOc1ccc(C(=C(Cl)c2ccccc2)c2ccccc2)cc1.O=C(O)CC(O)(CC(=O)O)C(=O)O` [Clomid], under setting [1], the “scaled lipid accumulation score” value is 0.963 (active).
Consider `CCN(CC)CCOCCOC(=O)C(CC)(CC)c1ccccc1.O=C(O)CC(O)(CC(=O)O)C(=O)O`, for which the “scaled lipid accumulation score” value under setting [1] was 0.866 (active).
Turning to `COc1ccc(C(Cl)=C(c2ccc(OC)cc2)c2ccc(OC)cc2)cc1` [Chlorotrianisene], the “scaled lipid accumulation score” value is not above 0. Moreover, the “scaled lipid accumulation score” value (library stock concentration: 5.3 mM) was 0.022. Under setting [1], the “scaled lipid accumulation score” value was not above 0.
On to `CCN(CC)CCOCCOC(=O)C1(c2ccccc2)CCCC1` [Pentoxyverine Citrate], for which the “scaled lipid accumulation score” value under setting [2] is not above 0 and the “scaled lipid accumulation score” value under setting [1] was 0.424.
Regarding `CCCC(C(=O)OCCN(CC)CC)(c1ccccc1)c1ccccc1` [SKF-525A hydrochloride], under setting [1], the “scaled lipid accumulation score” value was 0.355.
As for `CCN(CC)CCOC(=O)c1ccc(N)cc1` [Procaine hydrochloride], the “scaled lipid accumulation score” value was 0.256. Moreover, for the setting “library stock concentration: 7.3 mM”, the “scaled lipid accumulation score” value was not above 0. In addition, the “scaled lipid accumulation score” value under setting [1] is not above 0.
With `CCN(CC)CCOc1ccc(C(=C(Cl)c2ccccc2)c2ccccc2)cc1` [Clomiphene citrate], the “scaled lipid accumulation score” value reads like this: (library stock concentration: 4.9 mM) 0.705; under setting [1], not above 0.
`CCN(CC)CCOc1ccc(/C(=C(/Cl)c2ccccc2)c2ccccc2)cc1.O=C(O)CC(O)(CC(=O)O)C(=O)O` [Clomiphene citrate (Z,E)]: the “scaled lipid accumulation score” value is 0.946 (active).
Take `CCN(CC)CCOC(=O)c1ccc(N)cc1` [Procaine HCl]: the “scaled lipid accumulation score” value is not above 0 under setting [2] and not above -0.001 under setting [1].
Turning to `CCN(CC)CCOCCOC(=O)C1(c2ccccc2)CCCC1` [Carbetapentane citrate], the “scaled lipid accumulation score” value is 0.595. Besides, the “scaled lipid accumulation score” value under setting [1] is 0.72 and 0.014 and 0.411.
For the compound `CCCC(C(=O)OCCN(CC)CC)(c1ccccc1)c1ccccc1` [Proadifen hydrochloride], the “scaled lipid accumulation score” value was 0.228. In addition, where the note is “library stock concentration: 5.1 mM”, the “scaled lipid accumulation score” value was 0.536. The “scaled lipid accumulation score” value under setting [1] was 0.511.
Take `CCN(CC)CCOc1ccc(C(=C(Cl)c2ccccc2)c2ccccc2)cc1` [Clomifene citrate]: under setting [2], the “scaled lipid accumulation score” value is 0.72.
As for `CCN(CC)CCOc1ccc(C(=C(Cl)c2ccccc2)c2ccccc2)cc1.O=C(O)CC(O)(CC(=O)O)C(=O)O` [Clomifene citrate], the “scaled lipid accumulation score” value under setting [1] is 1.12 (active).
The same measure, in the same setting: the same measure for `CC(C)[C@H]1c2ccc(F)cc2CC[C@@]1(CCN(C)CCCc1nc2ccccc2[nH]1)OC(=O)C1CC1`: not above -0.055; for `CC(C)[C@H]1c2ccc(F)cc2CC[C@@]1(CCN(C)CCCc1nc2ccccc2[nH]1)OC(=O)C1CC1` [NNC 55-0396 dihydrochloride]: 0.432.
In the case of `COc1ccc(-c2nc3cc(F)ccc3s2)cc1OC`, the “scaled lipid accumulation score” value under setting [6] was not above 0.
Regarding `C=C1C[C@]23C[C@@]1(O)CC[C@H]2[C@@]12C=C[C@H](O)[C@@](C)(C(=O)O1)[C@H]2[C@@H]3C(=O)O` [Gibberellic acid], the “scaled lipid accumulation score” value is not above 0.
`Cc1cc(I)ccc1Nc1c(C(=O)NOCC2CC2)cc(F)c(F)c1F`: the “scaled lipid accumulation score” value under setting [1] is not above -0.001.
`CCc1cc2c(c(CC)n1)CCC(=O)N2Cc1ccc(-c2ccccc2-c2nn[nH]n2)cc1` [ZD 7155 hydrochloride]: the “scaled lipid accumulation score” value under setting [1] is 0.009.
`CCCCCCCCCCCCCCC[C@@H](O)[C@H](CO)NC(=O)CCCCCCC` [C8 Dihydroceramide]: under setting [6], the “scaled lipid accumulation score” value is not above -0.021.
For the compound `CN(CCCOc1ccc(Cc2ccccc2)cc1)CCC(=O)O`, under setting [1], the “scaled lipid accumulation score” value is not above 0.
Consider `CCN(CC)CCOc1ccc(Cc2ccccc2)cc1.O=C(O)/C=C/C(=O)O` [DPPE fumarate], for which the “scaled lipid accumulation score” value under setting [1] was 0.879 (active).
`CCN(CC)CCOC(=O)C(c1ccccc1)c1ccccc1` [Adiphenine HCl]: the “scaled lipid accumulation score” value under setting [2] was not above 0 and the “scaled lipid accumulation score” value under setting [1] was not above 0.
Take `CCN(CC)CCOC(=O)C(c1ccccc1)c1ccccc1` [Adiphenine hydrochloride]: the “scaled lipid accumulation score” value was not above 0. Besides, the “scaled lipid accumulation score” value (library stock concentration: 5.7 mM) is 0.005. Besides, the “scaled lipid accumulation score” value under setting [1] was 0.111.
Turning to `COc1ccc2c(c1)c(CC(=O)Nc1cccnc1)c(C)n2C(=O)c1ccc(Cl)cc1` [N-(3-pyridyl)-Indomethacin amide], the “scaled lipid accumulation score” value under setting [6] was 0.198.
Take `CCCc1ccc(C(=O)Oc2ccc(C#N)cc2)cc1`: the “scaled lipid accumulation score” value under setting [1] was 0.011.
As to `CN(C)C(=O)CCSC(SCCC(=O)O)c1cccc(/C=C/c2ccc3ccc(Cl)cc3n2)c1` (stereo not drawn) [MK 571 (sodium salt)], the “scaled lipid accumulation score” value under setting [6] is not above 0.
`CCOc1cc2ncc(C#N)c(Nc3ccc(F)c(Cl)c3)c2cc1NC(=O)C=CCN(C)C` [Pelitinib (EKB-569)]: the “scaled lipid accumulation score” value under setting [2] was 1.01 (active).
Take `CCOc1cc2ncc(C#N)c(Nc3ccc(F)c(Cl)c3)c2cc1NC(=O)/C=C/CN(C)C`: the “scaled lipid accumulation score” value runs as follows: under setting [3], 0.071; under setting [4], not above -0.009; under setting [5], 0.269.
Consider `CCOc1cc2ncc(C#N)c(Nc3ccc(F)c(Cl)c3)c2cc1NC(=O)/C=C/CN(C)C` [Pelitinib (EKB-569)], for which the “scaled lipid accumulation score” value under setting [1] was 0.498.
On to `CCOc1cc2ncc(C#N)c(Nc3ccc(OCc4ccccn4)c(Cl)c3)c2cc1NC(=O)/C=C/CN(C)C`, for which the “scaled lipid accumulation score” value reads like this: under setting [3], not above 0; under setting [4], not above 0; under setting [5], 0.107; under setting [1], 0.02.
For `CCOc1cc2ncc(C#N)c(Nc3ccc(F)c(Cl)c3)c2cc1NC(=O)C=CCN(C)C`, the “scaled lipid accumulation score” value under setting [1] is 1.13 (active).
As to `CCOc1cc(C(=O)Nc2ccc(Cl)c(-c3nc4ccccc4[nH]3)c2)cc(OCC)c1OCC`, the “scaled lipid accumulation score” value under setting [1] was 0.438.
